As usually defined, the AC50 is the midpoint of the concentration-response curve, whichever way the signal moves.

Molecules are shown by their SMILES. Values joined by “and” are separate entries in the source; they are usually repeats but may differ in a detail not shown here. Equal entries are not always repeated. Where a structure was tested more than once in an assay, its records may differ in their call. Active and inactive are the calls of the source. The calls were made as follows: active = hit-call score of the fitted dose curve at least 0.9, where 1 is the maximum; inactive = score below 0.9.

Experiment [1] can be described thus: ATG_ISRE_CIS: Attagene CIS-FACTORIAL HepG2 Assay for human Interferon Regulatory Factor 1 (IRF1) binding to an Interferon-Stimulated Response Element (ISRE) (AID 2282948). As to conditions: HepG2 ISRE cis-reporter (Attagene), mRNA transcription readout; actives raise or lower the signal. In a few lines: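 Endogenous transcription factor activity read as reporter transcript abundance via RT-PCR and capillary electrophoresis. HepG2 cells transiently transfected, 24 h chemical exposure. Gain or loss fitted against DMSO baseline.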

Experiment [2] can be described thus: ATG_M_32_CIS: Attagene CIS-FACTORIAL HepG2 Assay for M32 Transcription Factor (Internal Marker) (AID 2282949).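 Also: background control marker of the multiplexed CIS panel rather than a real target.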 As to conditions: HepG2 Attagene cis-factorial M32 reporter, mRNA; actives raise or lower the signal. In short, it runs like this: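 HepG2 human liver cells transiently transfected with cis-promoter-driven multiple reporter transcription units, dosed 24 h. Reporter mRNA quantified by RT-PCR, FAM-labelled primer extension, HpaI digest and capillary electrophoresis; bidirectional fit versus DMSO baseline.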

Experiment [3] is described as follows: ATG_M_06_CIS: Attagene CIS-FACTORIAL HepG2 Assay for M06 Transcription Factor (Internal Marker) (AID 2282950). The following applies: HepG2 Attagene CIS-FACTORIAL M06 internal marker reporter; actives raise or lower the signal. In short, it runs like this:
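Measured 24 h post-dosing in transiently transfected HepG2 cells, this internal-marker endpoint reports reporter mRNA via RT-PCR with fluorescent primer extension and capillary electrophoresis. DMSO served as negative control and baseline for bidirectional fitting.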

The target in experiment [4] is Hepatocyte nuclear factor 6 (Homo sapiens) (UniProt Q9UBC0). In words: ATG_HNF6_CIS: Attagene CIS-FACTORIAL HepG2 Assay for human Hepatocyte Nuclear Factor 6 (HNF6) (AID 2282952). As to conditions: HepG2 Attagene cis-factorial HNF6 reporter transcription; actives raise or lower the signal. In a few lines:
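Endogenous transcription factor activity in human HepG2 liver cells was captured through cis-regulated reporter constructs. After 24 h treatment, reporter mRNA was measured by RT-PCR with capillary electrophoresis, and activity was fitted in both directions relative to DMSO.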

Experiment [5] concerns the target Heat shock factor protein 1 (Homo sapiens) (UniProt Q00613). Briefly: ATG_HSE_CIS: Attagene CIS-FACTORIAL HepG2 Assay for human Heat Shock Transcription Factor 1 (HSE) (AID 2282953). The following applies: HepG2 HSE cis-reporter, Attagene RNA transcription; actives raise or lower the signal. In short, it runs like this: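 Reporter mRNA induction in HepG2 is measured 24 h after dosing, using transiently transfected multiplexed cis-regulated reporter units. Signal comes from capillary electrophoresis of labelled RT-PCR products, with DMSO as negative control.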

Experiment [6] is described as follows: ATG_MRE_CIS: Attagene CIS-FACTORIAL HepG2 Assay for human Metal Responsive Element (MRE) (AID 2282954). The following applies: HepG2 MRE cis-reporter transcription, Attagene multiplex; actives raise or lower the signal. In a few lines: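 Endogenous MRE-dependent transcription read as reporter mRNA in transiently transfected human HepG2 cells at 24 h. RNA reverse-transcribed, PCR-amplified, labelled and resolved by capillary electrophoresis; gain or loss relative to DMSO.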

Experiment [7] has as its target Paired box protein Pax-6 (Homo sapiens) (UniProt P26367). Briefly: ATG_Pax6_CIS: Attagene CIS-FACTORIAL HepG2 Assay for human Paired Box 6 (PAX6) (AID 2282956). The following applies: HepG2 CIS-FACTORIAL PAX6 reporter transcription, RNA readout; actives raise or lower the signal. In a few lines: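 Read-out is reporter transcript level, measured by RT-PCR with fluorescent primer extension and capillary electrophoresis after 24 h dosing of transfected HepG2 cells. Activity in either direction fitted relative to DMSO control.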

Experiment [8] can be described thus: ATG_PXRE_CIS: Attagene CIS-FACTORIAL HepG2 Assay for human Pregnane X Receptor Element (PXRE) (AID 2282957). The following applies: HepG2 Attagene CIS-FACTORIAL PXRE reporter, mRNA; actives raise or lower the signal. In a few lines:
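Endogenous transcription factor activity in HepG2 was gauged through induction of reporter mRNA driven by a cis-regulating promoter element, sampled 24 h post-treatment. Activity was fitted in both directions against DMSO negative control.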

Experiment [9] is described as follows: ATG_PPRE_CIS: Attagene CIS-FACTORIAL HepG2 Assay for human Peroxisome Proliferator-activated Response Element (PPRE) (AID 2282958). As to conditions: HepG2 PPRE cis-element reporter, Attagene transcription factor profiling; actives raise or lower the signal. In short, it runs like this:
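Measured endpoint: PPRE-controlled reporter mRNA, detected by RT-PCR and capillary electrophoresis fluorescence, from transiently transfected HepG2 cells 24 h after dosing. Curves fitted in both directions using DMSO baseline.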

A short description of experiment [10]: ATG_Sox_CIS: Attagene CIS-FACTORIAL HepG2 Assay for human SRY-box transcription factor (SOX) (AID 2282960). As to conditions: HepG2 Attagene cis-factorial SOX reporter, mRNA; actives raise or lower the signal. In a few lines:
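Gain- or loss-of-signal endpoint, fitted bidirectionally with DMSO as negative control. Based on reporter mRNA from transfected HepG2 cells harvested 24 h post-treatment and quantified via RT-PCR and capillary electrophoresis.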

Experiment [11] addresses Transcription factor Sp1 (Homo sapiens) (UniProt P08047). In words: ATG_Sp1_CIS: Attagene CIS-FACTORIAL HepG2 Assay for human Specificity Protein 1 (Sp1) (AID 2282961). The following applies: HepG2 Sp1 cis-reporter transcription, actives raise or lower the signal. In short, it runs like this:
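Endpoint reflects endogenous Sp1 transcriptional activity, not an exogenous fusion protein: HepG2 cells with transfected cis-regulated reporters, 24 h dosing, RT-PCR/capillary electrophoresis mRNA read-out, DMSO-normalised bidirectional fit.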

Experiment [12] can be described thus: ATG_SREBP_CIS: Attagene CIS-FACTORIAL HepG2 Assay for human Sterol Regulatory Element Binding (SREBP) (AID 2282962). As to conditions: HepG2 Attagene cis-factorial SREBP reporter, mRNA; actives raise or lower the signal. In short, it runs like this: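 Endogenous SREBP activity read as cis-element-driven reporter transcript in transiently transfected HepG2, 24 h post-dosing; quantified via RT-PCR plus capillary electrophoresis of fluorescent fragments. Gain or loss of signal fitted relative to DMSO baseline.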

Experiment [13] has as its target Signal transducer and activator of transcription 3 (Homo sapiens) (UniProt P40763). In words: ATG_STAT3_CIS: Attagene CIS-FACTORIAL HepG2 Assay for human Signal Transducer and Activator of Transcription 3 (STAT3) (AID 2282963). The following applies: HepG2, Attagene cis-factorial STAT3 reporter transcription; actives raise or lower the signal. In short, it runs like this:
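Readout is reporter transcript quantified by RT-PCR and capillary electrophoresis, with 6-FAM primer extension and HpaI digestion. Total RNA is taken 24 h after dosing transiently transfected HepG2 carrying cis-regulated reporter units. Bidirectional fit against DMSO.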

Experiment [14] in a line: ATG_TA_CIS: Attagene CIS-FACTORIAL HepG2 Assay for human TA Basal Promoter (AID 2282964). The following applies: HepG2 Attagene CIS-factorial TA basal promoter reporter; actives raise or lower the signal. In short, it runs like this: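 Cis-factorial format in HepG2: reporters report endogenous factors, not chimeric Gal4 fusions. After 24 h treatment, reporter transcripts were measured by RT-PCR-capillary electrophoresis fluorescence, analysed bidirectionally versus DMSO.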

Experiment [15] has as its target Bile acid receptor (Homo sapiens) (UniProt Q96RI1). Briefly: ATG_IR1_CIS: Attagene CIS-FACTORIAL HepG2 Assay for human Nuclear Receptor Subfamily 1 Group H Member 4 (NR1H4), IR1 submotif (AID 2282946). The following applies: IR1 reporter transcription, actives raise or lower the signal. In a few lines: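 HepG2 cells transiently transfected with multiplexed cis-element reporter units read endogenous transcription factor activity. After 24 h compound exposure, reporter mRNA was quantified by RT-PCR, fluorescent labelling, HpaI digestion and capillary electrophoresis; bidirectional fitting versus DMSO baseline.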

Experiment [16] is described as follows: ATG_GRE_CIS: Attagene CIS-FACTORIAL HepG2 Assay for human Glucocorticoid Response Elements (GRE) (AID 2282947). As to conditions: HepG2 GRE cis-reporter, Attagene multiplex mRNA; actives raise or lower the signal. In a few lines: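 Reporter transcripts read by RT-PCR with capillary electrophoresis fluorescence after a 24 h chemical exposure of HepG2 cells transiently transfected with multiple cis-element reporter units. Gain or loss fitted against DMSO.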

Experiment [17] addresses Hypoxia-inducible factor 1-alpha (Homo sapiens) (UniProt Q16665). Briefly: ATG_HIF1a_CIS: Attagene CIS-FACTORIAL HepG2 Assay for human Hypoxia Inducible Factor 1 (HIF1A) (AID 2282951). As to conditions: HepG2 Attagene cis-factorial HIF1a reporter transcription; actives raise or lower the signal. In a few lines:
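Dosed 24 h, transfected HepG2 cells yielded total RNA whose reporter transcripts were RT-PCR-amplified and sized by capillary electrophoresis using fluorescent labelling; DMSO defined baseline, with gain and loss of signal both fitted.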

Experiment [18] can be described thus: ATG_PBREM_CIS: Attagene CIS-FACTORIAL HepG2 Assay for human Phenobarbital-responsive Enhancer Module (PBREM) (AID 2282955). As to conditions: HepG2 PBREM cis-reporter, Attagene multiplexed transcription; actives raise or lower the signal. In short, it runs like this: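 Transfected liver-derived HepG2 cells exposed 24 h; PBREM reporter transcript quantified via RT-PCR and capillary electrophoresis, with activity in either direction referenced to DMSO.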

Experiment [19] is described as follows: ATG_RORE_CIS: Attagene CIS-FACTORIAL HepG2 Assay for human RAR-related Orphan Receptor Element (RORE) (AID 2282959). As to conditions: HepG2 Attagene cis-factorial RORE reporter, mRNA; actives raise or lower the signal. In short, it runs like this:
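Transiently transfected HepG2 reporter cells were treated 24 h. Reporter transcripts were detected by RT-PCR and capillary electrophoresis, with bidirectional fitting against DMSO.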

Chain of Hepatocyte nuclear factor 6 (Homo sapiens) (Q9UBC0 whole entry, looked up): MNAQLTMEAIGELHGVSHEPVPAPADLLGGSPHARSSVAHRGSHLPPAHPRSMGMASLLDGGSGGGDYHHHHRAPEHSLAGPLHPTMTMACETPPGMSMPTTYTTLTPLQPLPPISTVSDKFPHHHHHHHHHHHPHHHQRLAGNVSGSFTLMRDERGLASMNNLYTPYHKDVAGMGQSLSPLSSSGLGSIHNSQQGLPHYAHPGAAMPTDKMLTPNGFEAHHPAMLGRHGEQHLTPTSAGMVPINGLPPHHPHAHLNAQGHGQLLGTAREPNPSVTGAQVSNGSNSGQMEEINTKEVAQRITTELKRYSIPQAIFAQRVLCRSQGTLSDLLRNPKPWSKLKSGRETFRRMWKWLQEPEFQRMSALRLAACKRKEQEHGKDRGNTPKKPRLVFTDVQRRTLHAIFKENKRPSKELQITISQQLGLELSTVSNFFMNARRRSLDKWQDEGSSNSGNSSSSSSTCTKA
Chain of Signal transducer and activator of transcription 3 (Homo sapiens) (P40763 whole entry, looked up): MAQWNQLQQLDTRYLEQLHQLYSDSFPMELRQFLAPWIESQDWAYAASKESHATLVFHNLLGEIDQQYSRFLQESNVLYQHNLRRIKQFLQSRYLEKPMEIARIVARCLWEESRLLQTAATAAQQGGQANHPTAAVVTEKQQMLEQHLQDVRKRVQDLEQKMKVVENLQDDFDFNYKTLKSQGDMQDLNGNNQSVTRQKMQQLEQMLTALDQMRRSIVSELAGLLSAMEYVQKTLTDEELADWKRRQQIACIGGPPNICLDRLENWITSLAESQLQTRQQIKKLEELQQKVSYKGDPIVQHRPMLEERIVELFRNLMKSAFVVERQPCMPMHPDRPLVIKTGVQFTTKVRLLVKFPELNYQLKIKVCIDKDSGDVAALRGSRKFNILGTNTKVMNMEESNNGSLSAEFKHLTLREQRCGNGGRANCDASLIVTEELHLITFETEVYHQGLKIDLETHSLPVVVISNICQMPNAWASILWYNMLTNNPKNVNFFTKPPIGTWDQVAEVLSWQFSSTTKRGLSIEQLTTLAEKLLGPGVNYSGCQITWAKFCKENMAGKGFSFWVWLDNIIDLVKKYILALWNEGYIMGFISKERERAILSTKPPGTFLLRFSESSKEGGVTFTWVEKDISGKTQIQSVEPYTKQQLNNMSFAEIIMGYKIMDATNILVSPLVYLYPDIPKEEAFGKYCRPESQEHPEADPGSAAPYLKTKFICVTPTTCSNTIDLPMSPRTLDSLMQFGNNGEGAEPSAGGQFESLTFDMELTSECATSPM
Chain of Heat shock factor protein 1 (Homo sapiens) (Q00613 whole entry, looked up): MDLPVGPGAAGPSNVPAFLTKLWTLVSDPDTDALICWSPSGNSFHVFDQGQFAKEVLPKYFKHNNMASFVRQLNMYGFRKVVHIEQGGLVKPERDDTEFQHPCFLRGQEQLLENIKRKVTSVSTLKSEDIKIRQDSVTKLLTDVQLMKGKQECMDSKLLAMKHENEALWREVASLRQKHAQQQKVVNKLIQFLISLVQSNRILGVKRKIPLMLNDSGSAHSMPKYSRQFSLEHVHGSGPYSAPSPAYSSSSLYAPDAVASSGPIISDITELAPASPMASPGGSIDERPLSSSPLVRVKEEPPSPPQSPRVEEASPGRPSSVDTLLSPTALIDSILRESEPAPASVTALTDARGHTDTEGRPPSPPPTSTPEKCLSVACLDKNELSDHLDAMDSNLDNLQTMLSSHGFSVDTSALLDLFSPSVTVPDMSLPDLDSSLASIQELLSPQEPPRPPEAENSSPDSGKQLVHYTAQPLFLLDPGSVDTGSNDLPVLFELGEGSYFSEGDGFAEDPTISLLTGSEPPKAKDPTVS
Chain of Paired box protein Pax-6 (Homo sapiens) (P26367 whole entry, looked up): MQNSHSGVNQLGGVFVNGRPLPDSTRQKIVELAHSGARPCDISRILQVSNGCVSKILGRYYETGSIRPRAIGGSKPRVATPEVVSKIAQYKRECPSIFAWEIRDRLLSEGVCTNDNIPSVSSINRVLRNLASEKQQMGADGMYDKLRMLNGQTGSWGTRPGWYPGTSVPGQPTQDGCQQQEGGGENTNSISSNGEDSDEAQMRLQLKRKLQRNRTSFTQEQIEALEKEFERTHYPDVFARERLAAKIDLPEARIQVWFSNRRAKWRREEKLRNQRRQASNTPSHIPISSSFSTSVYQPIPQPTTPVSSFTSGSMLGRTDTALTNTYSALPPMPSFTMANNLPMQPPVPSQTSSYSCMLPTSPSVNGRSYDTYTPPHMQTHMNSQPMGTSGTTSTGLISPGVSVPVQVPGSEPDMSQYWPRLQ
Chain of Transcription factor Sp1 (Homo sapiens) (P08047 whole entry, looked up, the tested form may be a part): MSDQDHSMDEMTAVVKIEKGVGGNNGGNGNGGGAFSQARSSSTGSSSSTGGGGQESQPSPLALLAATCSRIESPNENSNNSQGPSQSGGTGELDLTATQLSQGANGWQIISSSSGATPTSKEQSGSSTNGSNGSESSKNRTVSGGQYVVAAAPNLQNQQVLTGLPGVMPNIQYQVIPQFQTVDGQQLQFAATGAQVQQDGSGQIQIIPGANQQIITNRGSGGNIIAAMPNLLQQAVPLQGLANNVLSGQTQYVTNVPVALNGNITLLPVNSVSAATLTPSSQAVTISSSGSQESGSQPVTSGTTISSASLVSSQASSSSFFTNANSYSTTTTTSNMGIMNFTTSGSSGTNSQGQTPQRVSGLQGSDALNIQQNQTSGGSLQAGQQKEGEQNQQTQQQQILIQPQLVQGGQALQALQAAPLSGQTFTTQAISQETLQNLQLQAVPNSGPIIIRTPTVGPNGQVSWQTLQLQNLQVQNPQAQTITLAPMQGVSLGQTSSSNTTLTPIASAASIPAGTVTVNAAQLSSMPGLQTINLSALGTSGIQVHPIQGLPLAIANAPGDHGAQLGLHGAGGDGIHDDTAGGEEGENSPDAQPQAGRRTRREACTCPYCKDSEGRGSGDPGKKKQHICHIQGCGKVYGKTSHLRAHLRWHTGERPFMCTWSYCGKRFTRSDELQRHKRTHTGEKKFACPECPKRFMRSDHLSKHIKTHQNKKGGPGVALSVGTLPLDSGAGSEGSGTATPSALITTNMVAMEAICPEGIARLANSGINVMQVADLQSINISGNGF
Chain of Hypoxia-inducible factor 1-alpha (Homo sapiens) (Q16665 whole entry, looked up): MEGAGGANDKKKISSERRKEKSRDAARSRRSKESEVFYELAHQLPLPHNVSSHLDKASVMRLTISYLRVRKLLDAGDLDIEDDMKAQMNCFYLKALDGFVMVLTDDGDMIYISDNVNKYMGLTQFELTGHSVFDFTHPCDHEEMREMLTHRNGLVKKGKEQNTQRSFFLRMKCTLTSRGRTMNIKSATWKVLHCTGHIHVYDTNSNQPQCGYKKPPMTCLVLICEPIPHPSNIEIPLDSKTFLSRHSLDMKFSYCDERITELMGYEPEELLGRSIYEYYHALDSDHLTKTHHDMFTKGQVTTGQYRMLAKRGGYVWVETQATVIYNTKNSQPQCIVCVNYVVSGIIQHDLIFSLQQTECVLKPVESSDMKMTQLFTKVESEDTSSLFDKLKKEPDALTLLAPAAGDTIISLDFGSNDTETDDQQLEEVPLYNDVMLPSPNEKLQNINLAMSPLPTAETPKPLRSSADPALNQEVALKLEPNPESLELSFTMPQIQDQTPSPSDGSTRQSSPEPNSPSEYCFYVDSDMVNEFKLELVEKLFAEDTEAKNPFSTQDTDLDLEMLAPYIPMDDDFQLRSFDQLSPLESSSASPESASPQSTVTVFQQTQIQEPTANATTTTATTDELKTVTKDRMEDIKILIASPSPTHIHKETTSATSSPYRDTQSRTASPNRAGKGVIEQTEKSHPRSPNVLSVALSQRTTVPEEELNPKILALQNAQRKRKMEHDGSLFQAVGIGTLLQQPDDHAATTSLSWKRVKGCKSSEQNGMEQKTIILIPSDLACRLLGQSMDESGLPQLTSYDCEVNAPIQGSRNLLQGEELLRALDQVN
Chain of Bile acid receptor (Homo sapiens) (Q96RI1 whole entry, looked up): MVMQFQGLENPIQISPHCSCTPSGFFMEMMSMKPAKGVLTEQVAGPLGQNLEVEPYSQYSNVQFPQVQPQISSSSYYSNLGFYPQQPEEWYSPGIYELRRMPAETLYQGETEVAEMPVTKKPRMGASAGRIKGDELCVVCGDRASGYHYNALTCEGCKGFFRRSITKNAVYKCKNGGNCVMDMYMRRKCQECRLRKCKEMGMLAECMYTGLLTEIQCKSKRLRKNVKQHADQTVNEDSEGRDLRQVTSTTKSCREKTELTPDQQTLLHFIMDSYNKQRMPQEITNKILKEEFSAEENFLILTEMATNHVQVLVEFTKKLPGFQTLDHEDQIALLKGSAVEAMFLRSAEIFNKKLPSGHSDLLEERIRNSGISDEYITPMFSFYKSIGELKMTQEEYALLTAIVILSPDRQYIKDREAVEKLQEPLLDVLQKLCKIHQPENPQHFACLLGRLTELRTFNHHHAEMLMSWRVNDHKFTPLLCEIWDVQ

`CC(=O)[C@H]1CC[C@H]2[C@@H]3CCC4=CC(=O)CC[C@]4(C)[C@H]3CC[C@]12C`: the AC50 in experiment [1] is 46.4 µM (active); in [4], 182 µM (active); in experiment [5] it was 60 µM (active) and 149 µM (active); in [6], 33.4 µM (active) and 38.9 µM (active) and 117 µM (active); in [7] it was 24.6 µM (active); in experiment [8] it was 4.83 µM (active) [middle of 4 runs]. For the same compound, the AC50 in experiment [12] is 33.4 µM (active) [middle of 4 runs]; in experiment [13] it was 180 µM (active). For the same compound, the call in experiment [1], in [2], in experiment [3], in [4], in experiment [5] and in experiment [6] was inactive. For the same compound, the outcome in experiment [7], in [9], in experiment [10], in experiment [11], in experiment [13] and in experiment [14] was inactive.
On to `COC(=O)c1cccc(C)c1S(=O)(=O)NC(=O)Nc1nc(OCC(F)(F)F)nc(N(C)C)n1`, for which the outcome in experiment [15], in experiment [16], in [1], in [2], in experiment [3] and in [17] was inactive. Also, the call in experiment [4], in [5], in experiment [6], in experiment [18], in experiment [7] and in [9] was inactive. The call in experiment [19], in [10], in experiment [11], in experiment [12], in experiment [13] and in experiment [14] was inactive. For the same compound, the AC50 in experiment [8] is 34.5 µM (active).
On to `S=C([S-])NCCNC(=S)[S-].[Mn+2]`, for which the call in experiment [16], in experiment [1], in experiment [2], in experiment [3], in experiment [17] and in experiment [4] was inactive. In addition, the outcome in [5], in experiment [6], in experiment [7], in experiment [8], in [19] and in experiment [10] was inactive. Also, the outcome in [11], in [12], in [13] and in [14] was inactive.

For the origin of these results see PubChem BioAssay (EPA / NIEHS).
